Measured values from PubChem BioAssay AID1159580 (chemical genetic matrix, 2015).
The whole screen tested about 5,500 compounds, of which about 2,000 (36%) were called active. About 18% were inconclusive and are not listed. Cut-off read from the data, not from the text of the source: active = normalized growth mostly below about 0.91 (no sharp cut-off); inconclusive = no clear call, values can overlap the other calls; inactive = mostly above about 0.92. This is one part of the list.

Assay: chemical genetic growth profiling, strain panel (AID 1159580);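 note: tested at 20 µM; growth read once vehicle control cultures reached saturation at 30 °C; 1 = growth at the plate median or of vehicle wells; lower values mean less growth of the strain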
Details: S. cerevisiae deletion strains, growth OD

Measured: normalized growth

NC(N)=NCCSSCCN=C(N)N
inactive: locus YAL013W, strain DEP1, hits give low values 0.949 | locus YAL040C, strain CLN3, hits give low values 0.948 | locus YCL061C, strain MRC1 (second series), hits give low values 0.979 | locus YDR150W, strain NUM1, hits give low values 0.988 | locus YDR363W, strain ESC2, hits give low values 0.941 | locus YER002W, strain NOP16, hits give low values 0.992 | locus YGR078C, strain PAC10, hits give low values 0.973 | locus YJR075W, strain HOC1, hits give low values 0.967 | locus YMR263W, strain SAP30, hits give low values 0.981 | locus YMR307W, strain GAS1, hits give low values 0.977 | locus YNL175C, strain NOP13, hits give low values 0.981 | locus YNL197C, strain WHI3, hits give low values 0.972 | locus YNL224C, strain SQS1, hits give low values 1.01 | locus YOR083W, strain WHI5 (second series), hits give low values 0.963 | locus YPL055C, strain LGE1, hits give low values 0.983
